In PubChem BioAssay (NCATS):
Records with an inconclusive call do not appear. Some structures have more than one record in an assay (separate samples or runs), and their calls can disagree. The source made the active and inactive calls. Unless noted, the call rests on the fitted dose curve; in most records, active means well fitted curve in the direction sought with a large enough effect; inconclusive means small, poorly fitted or top-dose-only effect, or another doubt; inactive means no such curve, though single readings can be large; an effect the other way counts as inactive or inconclusive.

How the values were obtained:
[1] = qHTS Validation Assay to Find Inhibitors of Chronic Active B-Cell Receptor Signaling (AID 485345; active means well fitted curve in the direction sought with a large enough effect in the main read-out, with a control signal flat, not every such curve was filed as active)
Summary of the method: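 TMD8 ABC-DLBCL cells stably carrying doxycycline-inducible IkappaBalpha–green luciferase fusion plus unfused red luciferase; compounds 46 uM to 3 nM, 4 h at 37C with doxycycline. Corrected green/red luminescence ratio normalized to 10 uM MG-132 and basal cell wells; curves fitted.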

[2] = target: Beta-2 adrenergic receptor (Homo sapiens) (UniProt P07550); test: qHTS validation assay of beta-arrestin-biased ligands of beta2-adrenergic receptor (AID 485366)
Summary of the method: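 Luminescence from a tTA-responsive luciferase, induced when recombinant beta-arrestin is recruited to recombinant beta2-AR, served as the agonism signal. Cells were exposed to compound for 18 hr at 37 degrees C; titrations spanned up to 46 microM.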

[3] = target: ATP-dependent 6-phosphofructokinase (Trypanosoma brucei brucei) (UniProt O15648); test: qHTS Validation Assay to Find Inhibitors of T. brucei phosphofructokinase (AID 485368); further: potency means the concentration at half of the fitted maximal effect
Summary of the method: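 Activity was normalized between 1x (1.25 nM) PFK wells as no inhibition and enzyme-free wells as full inhibition, from luminescence after ADP-Glo detection of ADP made from 0.5 mM F6P and 0.1 mM ATP over 45 min.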

[4] = Quantitative high throughput screen for delayed death inhibitors of the malarial parasite plastid, 48 hour incubation (AID 488752); further: nearly all actives have a fitted effect of over 65% in size; further: potency means the concentration at half of the fitted maximal effect
Summary of the method: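 Readout is firefly luciferase luminescence from a reporter integrated into the parasite genome, with lower signal taken as inhibited growth. Infected red cells (0.1% parasitemia, 2% hematocrit final) are cultured with compound for one 48 h cycle at 37 C.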

[5] = target: Thioredoxin reductase 1, cytoplasmic (Rattus norvegicus) (UniProt O89049); test: qHTS Assay for Substrates of Mammalian Selenoprotein Thioredoxin Reductase 1 (TrxR1) (AID 488772);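 further: NADPH fluorescence in the first read after selenite addition and not the 8 min delta; series mostly up to about 57 µM; a drop in NADPH fluorescence below the no-compound background marks a TrxR1 substrate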
Summary of the method: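 Quantitative HTS in Tris-HCl buffer at pH 7.5 with EDTA and Tween-20, using rat TrxR1, 400 uM NADPH and 400 uM selenite (final). A fall in initial NADPH fluorescence relative to background marked substrate behaviour.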

[6] = target: Thioredoxin reductase 1, cytoplasmic (Rattus norvegicus) (UniProt O89049); test: qHTS Assay for Inhibitors of Mammalian Selenoprotein Thioredoxin Reductase 1 (TrxR1) (AID 488773);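 further: drop in NADPH fluorescence over an 8 min run after selenite addition; series mostly up to about 57 µM; nearly all actives have a fitted effect of over 40% in size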
Summary of the method: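 Steps: enzyme (90 nM) plus NADPH (400 uM final), 5 min at ~22 deg C; compound added, 15 min; selenite (400 uM final) added; fluorescence followed for 8 min. Concentration-response curves derived from the normalized delta values.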

[7] = target: Flap endonuclease 1 (Homo sapiens) (UniProt P39748); test: qHTS Validation Assay for the Inhibitors of Human Flap endonuclease 1 (FEN1) (AID 488816)
Summary of the method: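 Human FEN1 (10 nM) preincubated 15 min at room temperature with compounds, then flap DNA substrate added at 50 nM final. Fluorescence read at 0 and 15 min; concentration-response fitted with four-parameter Hill equation.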

[8] = target: M-phase phosphoprotein 8 (Homo sapiens) (UniProt Q99549); test: qHTS Validation Assay for Inhibitors for MPP8 Chromodomain Interactions with Methylated Histone Tails (AID 488949); further: nearly all actives have a fitted effect of over 55% in size; further: potency means the concentration at half of the fitted maximal effect
Summary of the method: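 Disruption of the preformed MPP8–trimethyl-H3K9 peptide complex (both 50 nM, 30 min, RT) is measured after 30 min compound exposure, using AlphaScreen proximity beads; aurintricarboxylic acid titration serves as plate control.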

[9] = target: Chromobox protein homolog 1 (Homo sapiens) (UniProt P83916); test: qHTS Validation Assay for Inhibitors of HP1-beta Chromodomain Interactions with Methylated Histone Tails (AID 488953); further: nearly all actives have a fitted effect of over 50% in size; further: potency means the concentration at half of the fitted maximal effect
Summary of the method: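 50 nM HP1-beta + 50 nM biotin-H3(1-18)K9me3, PBS pH 7.4, 0.01% Tween-20, 30 min RT; compound added, 30 min RT; AlphaScreen beads 10 ug/mL final, 30 min dark; luminescence read.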

[10] = Quantitative high throughput screen for delayed death inhibitors of the malarial parasite plastid, 96 hour incubation (AID 488745); further: nearly all actives have a fitted effect of over 70% in size; further: potency means the concentration at half of the fitted maximal effect
Summary of the method: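 Infected erythrocytes were added to compound in Albumax-supplemented RPMI 1640 at 0.1% parasitemia and 2% hematocrit (final), incubated 96 h at 37 C under 5% CO2, then luciferase reagent was added and luminescence measured.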

Measured: Potency

Sequence of ATP-dependent 6-phosphofructokinase (Trypanosoma brucei brucei) (O15648 whole entry, looked up): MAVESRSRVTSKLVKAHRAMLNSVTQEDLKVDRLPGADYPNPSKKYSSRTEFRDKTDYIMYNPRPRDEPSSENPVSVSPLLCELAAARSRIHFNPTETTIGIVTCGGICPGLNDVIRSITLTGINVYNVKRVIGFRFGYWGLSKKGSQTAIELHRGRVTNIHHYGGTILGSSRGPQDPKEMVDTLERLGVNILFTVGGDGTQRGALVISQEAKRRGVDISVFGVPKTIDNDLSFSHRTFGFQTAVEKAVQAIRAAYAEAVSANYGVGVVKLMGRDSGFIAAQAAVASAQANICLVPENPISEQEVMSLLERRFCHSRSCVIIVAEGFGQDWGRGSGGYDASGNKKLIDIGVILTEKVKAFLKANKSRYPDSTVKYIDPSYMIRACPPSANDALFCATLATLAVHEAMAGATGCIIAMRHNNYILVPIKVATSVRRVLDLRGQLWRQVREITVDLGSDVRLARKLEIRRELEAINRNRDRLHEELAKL
Sequence of Beta-2 adrenergic receptor (Homo sapiens) (P07550 whole entry, looked up): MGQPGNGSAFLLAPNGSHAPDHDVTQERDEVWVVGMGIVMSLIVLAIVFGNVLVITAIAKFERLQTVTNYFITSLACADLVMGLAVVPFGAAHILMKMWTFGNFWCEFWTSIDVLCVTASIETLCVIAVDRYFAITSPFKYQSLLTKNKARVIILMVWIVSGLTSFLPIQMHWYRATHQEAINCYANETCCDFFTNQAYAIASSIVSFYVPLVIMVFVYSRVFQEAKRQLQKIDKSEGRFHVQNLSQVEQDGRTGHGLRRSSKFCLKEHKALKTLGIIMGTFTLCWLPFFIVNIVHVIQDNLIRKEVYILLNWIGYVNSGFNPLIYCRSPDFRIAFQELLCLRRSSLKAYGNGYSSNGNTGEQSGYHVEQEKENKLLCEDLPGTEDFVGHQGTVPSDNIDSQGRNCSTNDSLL
Sequence of Chromobox protein homolog 1 (Homo sapiens) (P83916 whole entry, looked up): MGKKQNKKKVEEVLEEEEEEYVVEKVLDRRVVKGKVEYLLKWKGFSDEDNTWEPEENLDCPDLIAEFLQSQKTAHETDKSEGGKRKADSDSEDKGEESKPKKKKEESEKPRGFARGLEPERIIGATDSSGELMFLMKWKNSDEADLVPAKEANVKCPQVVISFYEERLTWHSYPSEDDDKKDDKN
Sequence of Flap endonuclease 1 (Homo sapiens) (P39748 whole entry, looked up): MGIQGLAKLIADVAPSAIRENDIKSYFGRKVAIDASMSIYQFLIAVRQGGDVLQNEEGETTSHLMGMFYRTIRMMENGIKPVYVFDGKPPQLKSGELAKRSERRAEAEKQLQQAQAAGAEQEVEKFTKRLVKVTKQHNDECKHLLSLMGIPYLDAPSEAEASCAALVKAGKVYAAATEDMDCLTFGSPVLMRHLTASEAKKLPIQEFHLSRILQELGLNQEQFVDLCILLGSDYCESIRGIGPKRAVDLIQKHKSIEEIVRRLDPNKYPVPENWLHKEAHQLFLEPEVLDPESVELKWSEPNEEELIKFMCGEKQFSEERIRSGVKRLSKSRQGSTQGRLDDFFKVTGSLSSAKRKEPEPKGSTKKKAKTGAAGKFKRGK
Sequence of Thioredoxin reductase 1, cytoplasmic (Rattus norvegicus) (O89049 whole entry, looked up): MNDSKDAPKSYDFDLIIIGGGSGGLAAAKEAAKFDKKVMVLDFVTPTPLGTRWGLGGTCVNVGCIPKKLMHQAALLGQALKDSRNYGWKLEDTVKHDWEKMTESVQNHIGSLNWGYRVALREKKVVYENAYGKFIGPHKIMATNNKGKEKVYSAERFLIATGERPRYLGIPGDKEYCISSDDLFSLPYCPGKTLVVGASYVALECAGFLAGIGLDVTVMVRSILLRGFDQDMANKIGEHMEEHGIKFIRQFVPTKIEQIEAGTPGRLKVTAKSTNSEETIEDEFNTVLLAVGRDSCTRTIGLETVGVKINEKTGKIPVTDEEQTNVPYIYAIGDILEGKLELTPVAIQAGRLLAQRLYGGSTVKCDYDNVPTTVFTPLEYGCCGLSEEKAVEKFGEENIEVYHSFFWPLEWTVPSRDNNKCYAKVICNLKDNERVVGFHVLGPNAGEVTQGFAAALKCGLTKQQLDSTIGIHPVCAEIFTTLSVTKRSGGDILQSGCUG
Sequence of M-phase phosphoprotein 8 (Homo sapiens) (Q99549 whole entry, looked up): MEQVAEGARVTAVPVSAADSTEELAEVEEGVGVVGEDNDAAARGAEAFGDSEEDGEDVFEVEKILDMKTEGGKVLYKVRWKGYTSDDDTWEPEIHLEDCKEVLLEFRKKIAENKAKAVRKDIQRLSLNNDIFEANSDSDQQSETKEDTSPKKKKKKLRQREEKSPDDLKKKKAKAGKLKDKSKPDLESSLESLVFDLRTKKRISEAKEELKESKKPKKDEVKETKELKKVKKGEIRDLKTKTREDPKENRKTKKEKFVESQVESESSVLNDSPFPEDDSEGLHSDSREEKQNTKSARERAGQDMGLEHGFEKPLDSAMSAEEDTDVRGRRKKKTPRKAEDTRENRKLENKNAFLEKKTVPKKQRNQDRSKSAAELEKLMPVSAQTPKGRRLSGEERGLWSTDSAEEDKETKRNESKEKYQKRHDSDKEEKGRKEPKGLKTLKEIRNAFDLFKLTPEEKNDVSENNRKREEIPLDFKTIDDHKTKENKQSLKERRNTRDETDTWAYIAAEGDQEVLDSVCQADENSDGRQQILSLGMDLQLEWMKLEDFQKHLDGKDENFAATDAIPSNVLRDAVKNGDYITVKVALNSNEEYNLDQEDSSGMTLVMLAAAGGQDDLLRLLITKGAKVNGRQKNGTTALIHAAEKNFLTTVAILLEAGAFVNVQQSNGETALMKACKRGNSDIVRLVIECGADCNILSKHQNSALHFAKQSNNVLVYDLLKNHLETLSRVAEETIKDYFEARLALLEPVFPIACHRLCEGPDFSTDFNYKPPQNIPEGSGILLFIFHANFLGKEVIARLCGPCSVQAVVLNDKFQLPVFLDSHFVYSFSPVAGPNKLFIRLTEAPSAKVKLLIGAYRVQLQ

C[N+]1(CCCCC[N+]2(C)CCCC2)CCCC1
not listed: [10]
inactive: all other assays above

CCC(NC(C)C)C(O)c1ccc(O)c(O)c1 (stereo not given)
not listed: [2] | [6] | [10]
inactive: all other assays above

CC(=O)O[C@H]1C[C@@H]2CC[C@@H]3[C@H](CC[C@@]4(C)[C@H]3C[C@H]([N+]3(C)CCCCC3)[C@@H]4OC(C)=O)[C@@]2(C)C[C@@H]1[N+]1(C)CCCCC1
not listed: [4] | [10]
inactive: all other assays above

COc1cc(NS(C)(=O)=O)ccc1Nc1c2ccccc2nc2ccccc12
active: [10] 1.17 µM | [4] 1.85 µM | [9] 79.4 µM
39.8 µM (active) and inactive: [8]
not listed: [1]
inactive: all other assays above

C[C@]12CC[C@@H]3c4ccc(O)cc4CC[C@H]3[C@@H]1CC[C@@H]2O
not listed: [1]
inactive: all other assays above

C1CCc2nnnn2CC1
not listed: [3]
inactive: all other assays above

COc1cc2c(cc1O)CC[C@@H]1[C@@H]2CC[C@]2(C)[C@@H](O)CC[C@@H]12
inactive: [2] | [5] | [6] | [7] | [8]

Oc1ccc(O)cc1
active: [3] 10.7 µM | [10] 10.4 µM | [4] 8.28 µM
not listed: [9]
inactive: all other assays above

CN1C2CCC1CC(OC(=O)c1c[nH]c3ccccc13)C2 (stereo not given)
not listed: [3] | [4] | [10]
inactive: all other assays above

CNCCC(Oc1ccccc1C)c1ccccc1 (stereo not given)
inactive: [1] | [2] | [10] | [4] | [5] | [8]

CC(C)C[C@H]1C(=O)N2CCC[C@H]2[C@]2(O)O[C@](NC(=O)[C@@H]3C=C4c5cccc6[nH]c(Br)c(c56)C[C@H]4N(C)C3)(C(C)C)C(=O)N12
inactive: [1] | [2] | [5] | [6] | [7] | [8]

C[C@@H]1C(=O)NC2=Nc3cccc(Cl)c3CN21
not listed: [3]
inactive: all other assays above

COC(=O)[C@H]1[C@H]2C[C@H]3c4[nH]c5ccccc5c4CCN3C[C@H]2CC[C@@H]1O
not listed: [7] | [10]
inactive: all other assays above

O=C(O)c1cc2cc(Cc3cccnc3)ccc2o1
inactive: all assays above

N[C@H](CO)C(=O)O
inactive: all assays above

O=C1CCC(c2ccc(-n3ccnc3)cc2)=NN1
not listed: [9]
inactive: all other assays above

COc1cc(-c2ccc(=O)[nH]n2)ccc1OC(F)F
inactive: [10] | [4] | [8]

Nc1cc(Cl)c(NC2=NCCN2)c(Cl)c1
not listed: [3]
inactive: all other assays above

CCCn1c(=O)[nH]c(=O)c2[nH]cnc21
not listed: [3]
inactive: all other assays above

N[C@@H](Cc1cnc[nH]1)C(=O)O
inactive: all assays above

CNCCC=C1c2ccccc2CCc2ccccc21
inactive: [2] | [3] | [5] | [6] | [8] | [9]

CCCC1O[C@@H]2C[C@H]3[C@@H]4CCC5=CC(=O)C=C[C@]5(C)[C@H]4[C@@H](O)C[C@]3(C)[C@]2(C(=O)CO)O1 (stereo not given in full)
inactive: [2] | [5] | [6] | [7] | [8] | [9]

CC(C)NC[C@@H](O)COc1cccc2ccccc12
inactive: [8]

CC1(C)CCC(NC(=O)[C@@H](N)CCC(=O)O)CC1
inactive: all assays above

CC(CCc1ccccc1)NCC(O)c1ccc(O)c(C(N)=O)c1 (stereo not given)
active: [4] 13.1 µM
not listed: [2] | [10]
inactive: all other assays above

CC[C@H](C)C(=O)O[C@H]1CCC=C2C=C[C@H](C)[C@H](CC[C@@H]3C[C@@H](O)CC(=O)O3)[C@H]21
not listed: [1] | [4] | [10]
inactive: all other assays above

CC(C)COC(=O)OCN1C(=O)CN(CCN2CC(=O)N(COC(=O)OCC(C)C)C(=O)C2)CC1=O
not listed: [3] | [8]
inactive: all other assays above

CN=C(NC#N)Nc1ccc(C2=NNC(=O)CC2C)cc1 (stereo not given)
inactive: [10] | [4] | [8]
